For ten compounds, growth inhibition results are on record in PubChem BioAssay (NCI).

The panel holds about 79,000 compounds, 15% with a hit somewhere; the sample as a whole holds those more often. A number with no mark means an inactive call. The source made the active and inactive calls. No stated cut-off is given here; in the data, active means growth inhibition above about 70%; inactive means the rest.

A short description of assay [1]: NCI Yeast Anticancer Drug Screen. Data for the rad50 strain (AID 155).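 Further: 0% = growth of vehicle-only cultures of the same strain.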 Conditions: S. cerevisiae rad50 strain growth inhibition, stronger effect = higher value. The method in brief:
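Inhibition values express reduced yeast growth in compound-treated cultures relative to vehicle-treated controls.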

Assay [2] is described as follows: NCI Yeast Anticancer Drug Screen. Data for the mec2-1 strain (AID 157). Conditions: S. cerevisiae mec2-1 strain, stronger effect = higher value. The method in brief:
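mec2-1 yeast strain, carrying an alteration in DNA damage repair or cell cycle control, was exposed to compounds; growth inhibition was measured relative to vehicle-treated controls.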

A short description of assay [3]: NCI Yeast Anticancer Drug Screen. Data for the sgs1 mgt1 strain (AID 161).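 Further: 0% = growth of cultures given vehicle only.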 Conditions: S. cerevisiae sgs1 mgt1 strain, stronger effect = higher value. The method in brief:
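Yeast cells carrying a defined DNA-repair defect were exposed to test compounds. Growth inhibition was measured relative to vehicle-treated controls.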

Assay [4] can be described thus: NCI Yeast Anticancer Drug Screen. Data for the cln2 rad14 strain (AID 165).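 Further: 0% = growth equal to vehicle treated cultures.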 Conditions: S. cerevisiae cln2 rad14 strain, stronger effect = higher value. In short, it runs like this:
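Yeast carrying cln2 and rad14 alterations (cell cycle control and DNA damage repair) were exposed to compounds. Growth inhibition was measured against vehicle-treated controls.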

Assay [5] can be described thus: NCI Yeast Anticancer Drug Screen. Data for the bub3 strain (AID 167). Conditions: S. cerevisiae bub3 mutant strain, stronger effect = higher value. The method in brief:
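Steps: expose the mutant yeast strain to compound; grow alongside vehicle-treated cultures; measure growth; express inhibition against the vehicle cultures.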

Assay [6] is described as follows: NCI Yeast Anticancer Drug Screen. Data for the mlh1 rad18 strain (AID 175). Conditions: S. cerevisiae mlh1 rad18 strain growth inhibition, stronger effect = higher value. The method in brief: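 Growth inhibition of the yeast strain was measured after compound exposure and expressed relative to vehicle-treated controls. The strain carries defined defects in DNA damage repair.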

Where [7] appears, read: at 5.0 µM (retest, dose inferred, filed as 0.5).
Where [8] appears, read: at 50.0 µM (retest, dose inferred, filed as 5.0).

`O=C1C(CN2CCCC2)C(O)=C(c2ccccc2)N1c1ccccc1` (stereo not given): the growth inhibition in assay [1] (setting [7]) was 5%; in assay [1] (setting [8]), 4%; in assay [1] (at 50.0 µM), 52.2%; in assay [2] (setting [7]), 1%; in assay [2] (setting [8]), 9%; in assay [2] (at 50.0 µM) it was 14.8%. Besides, the growth inhibition in assay [3] (setting [7]) is 1%; in assay [3] (setting [8]), 2%; in assay [3] (at 50.0 µM) it was 75.5% (active); in assay [4] (setting [7]), -3%; in assay [4] (setting [8]), 1%; in assay [4] (at 50.0 µM), 18.6%. For the same compound, the growth inhibition was -6% in assay [5] (setting [7]); 1% in assay [5] (setting [8]); 30.1% in assay [5] (at 50.0 µM); 0% in assay [6] (setting [7]); 1% in assay [6] (setting [8]); 43.1% in assay [6] (at 50.0 µM).
Turning to `C/C=C/C/S(=N\S(=O)(=O)c1ccc(C)cc1)c1ccccc1` (stereo not given), the growth inhibition was 4% in assay [1] (setting [7]); 93% (active) in assay [1] (setting [8]); 96.7% (active) in assay [1] (at 50.0 µM); 4% in assay [2] (setting [7]); 88% (active) in assay [2] (setting [8]); 95.5% (active) in assay [2] (at 50.0 µM). In addition, the growth inhibition was 11% in assay [3] (setting [7]); 97% (active) in assay [3] (setting [8]); 81.5% (active) in assay [3] (at 50.0 µM); 1% in assay [4] (setting [7]); 73% (active) in assay [4] (setting [8]); 40.9% in assay [4] (at 50.0 µM). Besides, the growth inhibition was -7% in assay [5] (setting [7]); 97% (active) in assay [5] (setting [8]); 94.7% (active) in assay [5] (at 50.0 µM); 5% in assay [6] (setting [7]); 95% (active) in assay [6] (setting [8]); 93.3% (active) in assay [6] (at 50.0 µM).
Turning to `CC(=O)OCCSCCOC(C)=O`, the growth inhibition in assay [1] (setting [7]) is 20%; in assay [1] (setting [8]), 90% (active); in assay [1] (at 50.0 µM), 76.4% (active); in assay [2] (setting [7]), -1%; in assay [2] (setting [8]), 84% (active); in assay [2] (at 50.0 µM), 29.4%. In addition, the growth inhibition is 6% in assay [3] (setting [7]); 88% (active) in assay [3] (setting [8]); 81% (active) in assay [3] (at 50.0 µM); 7% in assay [4] (setting [7]); 23% in assay [4] (setting [8]); 12.2% in assay [4] (at 50.0 µM). Moreover, the growth inhibition in assay [5] (setting [7]) is 7%; in assay [5] (setting [8]), 88% (active); in assay [5] (at 50.0 µM), 39%; in assay [6] (setting [7]), 7%; in assay [6] (setting [8]), 90% (active); in assay [6] (at 50.0 µM), 78.3% (active).
On to `COc1cc2c(c(C3C(=O)N(C)c4ccc(Br)cc43)c1OC)OCO2` (stereo not given), for which the growth inhibition in assay [1] (setting [7]) is 3%; in assay [1] (setting [8]), 3%; in assay [1] (at 50.0 µM), 4.3%; in assay [2] (setting [7]) it was 2%; in assay [2] (setting [8]), 4%; in assay [2] (at 50.0 µM), 12.7%. For the same compound, the growth inhibition in assay [3] (setting [7]) is -1%; in assay [3] (setting [8]) it was 10%; in assay [3] (at 50.0 µM) it was 11.3%; in assay [4] (setting [7]), 5%; in assay [4] (setting [8]), 12%; in assay [4] (at 50.0 µM) it was -3.8%. Further, the growth inhibition in assay [5] (setting [7]) is 4%; in assay [5] (setting [8]), -1%; in assay [5] (at 50.0 µM), -1.85%; in assay [6] (setting [7]), 4%; in assay [6] (setting [8]) it was 10%; in assay [6] (at 50.0 µM), 8.55%.
Take `C/C(=N/NC(N)=S)C(CN1CCOCC1)C(C1=C(O)c2ccccc2OC1)c1ccccc1` (stereo not given): the growth inhibition in assay [1] (setting [7]) was 26%; in assay [1] (setting [8]), 26%; in assay [1] (at 50.0 µM), 75% (active); in assay [2] (setting [7]), 28%; in assay [2] (setting [8]), 28%; in assay [2] (at 50.0 µM), 71.8% (active). The growth inhibition in assay [3] (setting [7]) is 24%; in assay [3] (setting [8]), 24%; in assay [3] (at 50.0 µM) it was 80.9% (active); in assay [4] (setting [7]) it was 6%; in assay [4] (setting [8]), 6%; in assay [4] (at 50.0 µM), 75.4% (active). Moreover, the growth inhibition in assay [5] (setting [7]) was 24%; in assay [5] (setting [8]), 24%; in assay [5] (at 50.0 µM), 71% (active); in assay [6] (setting [7]) it was 26%; in assay [6] (setting [8]), 26%; in assay [6] (at 50.0 µM) it was 77.7% (active).
As to `CCc1cccc(CC)c1NC(=S)N/C=C(\C#N)C(=O)c1ccc2ccccc2c1`, the growth inhibition in assay [1] (setting [7]) was 7%; in assay [1] (setting [8]), 14%; in assay [1] (at 50.0 µM), 44.8%; in assay [2] (setting [7]), -2%; in assay [2] (setting [8]), 6%; in assay [2] (at 50.0 µM), 38.5%. Besides, the growth inhibition in assay [3] (setting [7]) is 0%; in assay [3] (setting [8]), 13%; in assay [3] (at 50.0 µM), 61.4%; in assay [4] (setting [7]), -23%; in assay [4] (setting [8]), 5%; in assay [4] (at 50.0 µM), 6.85%. The growth inhibition in assay [5] (setting [7]) was 3%; in assay [5] (setting [8]), 7%; in assay [5] (at 50.0 µM), 59.1%; in assay [6] (setting [7]) it was -2%; in assay [6] (setting [8]), 5%; in assay [6] (at 50.0 µM) it was 67.2%.
`Cc1ccc2c(c1)-c1c(c3c(c4c1-c1cc(C)ccc1CC4)C(=O)OC3=O)CC2`: the growth inhibition is 14% in assay [1] (setting [7]); 72% (active) in assay [1] (setting [8]); 43.9% in assay [1] (at 50.0 µM); 10% in assay [2] (setting [7]); 43% in assay [2] (setting [8]); 16.7% in assay [2] (at 50.0 µM). In addition, the growth inhibition was 2% in assay [3] (setting [7]); 59% in assay [3] (setting [8]); 12.2% in assay [3] (at 50.0 µM); 14% in assay [4] (setting [7]); 41% in assay [4] (setting [8]); 3.45% in assay [4] (at 50.0 µM). Further, the growth inhibition in assay [5] (setting [7]) was 4%; in assay [5] (setting [8]), 47%; in assay [5] (at 50.0 µM), 7.65%; in assay [6] (setting [7]) it was 9%; in assay [6] (setting [8]) it was 56%; in assay [6] (at 50.0 µM), 36.5%.
In the case of `O=C1/C(=C/c2cccc([N+](=O)[O-])c2)CCCc2ccccc21`, the growth inhibition is 4% in assay [1] (setting [7]); 92% (active) in assay [1] (setting [8]); 73.5% (active) in assay [1] (at 50.0 µM); 7% in assay [2] (setting [7]); 94% (active) in assay [2] (setting [8]); 68.8% in assay [2] (at 50.0 µM). Besides, the growth inhibition in assay [3] (setting [7]) is 13%; in assay [3] (setting [8]) it was 94% (active); in assay [3] (at 50.0 µM), 83.2% (active); in assay [4] (setting [7]), -5%; in assay [4] (setting [8]), 91% (active); in assay [4] (at 50.0 µM), 70.7% (active). For the same compound, the growth inhibition is 20% in assay [5] (setting [7]); 94% (active) in assay [5] (setting [8]); 84.8% (active) in assay [5] (at 50.0 µM); 9% in assay [6] (setting [7]); 93% (active) in assay [6] (setting [8]); 75.9% (active) in assay [6] (at 50.0 µM).
With `O=C(O)/C=C/c1c2ccccc2cc2ccccc12`, the growth inhibition in assay [1] (setting [7]) is 41%; in assay [1] (setting [8]), 96% (active); in assay [1] (at 50.0 µM), 97.1% (active); in assay [2] (setting [7]), 16%; in assay [2] (setting [8]), 98% (active); in assay [2] (at 50.0 µM), 96.5% (active). The growth inhibition was 27% in assay [3] (setting [7]); 97% (active) in assay [3] (setting [8]); 94.7% (active) in assay [3] (at 50.0 µM); 9% in assay [4] (setting [7]); 96% (active) in assay [4] (setting [8]); 96.9% (active) in assay [4] (at 50.0 µM). Moreover, the growth inhibition in assay [5] (setting [7]) was 71% (active); in assay [5] (setting [8]), 96% (active); in assay [5] (at 50.0 µM), 97.3% (active); in assay [6] (setting [7]), 47%; in assay [6] (setting [8]), 97% (active); in assay [6] (at 50.0 µM), 97.5% (active).
In the case of `Cc1ccc(/C=C2\CCCC(CN3CCCCC3)C2=O)cc1` (stereo not given), the growth inhibition is 23% in assay [1] (setting [7]); 99% (active) in assay [1] (setting [8]); 75% (active) in assay [1] (at 50.0 µM); 34% in assay [2] (setting [7]); 99% (active) in assay [2] (setting [8]); 83% (active) in assay [2] (at 50.0 µM). Also, the growth inhibition in assay [3] (setting [7]) was 30%; in assay [3] (setting [8]) it was 99% (active); in assay [3] (at 50.0 µM), 87.8% (active); in assay [4] (setting [7]), 45%; in assay [4] (setting [8]) it was 98% (active); in assay [4] (at 50.0 µM), 73.3% (active). For the same compound, the growth inhibition in assay [5] (setting [7]) is 37%; in assay [5] (setting [8]), 99% (active); in assay [5] (at 50.0 µM), 89.3% (active); in assay [6] (setting [7]) it was 32%; in assay [6] (setting [8]), 99% (active); in assay [6] (at 50.0 µM), 90% (active).
